Measurements from the supplement of paper PMC10981050.
Where “and” joins values, the source holds several entries; their conditions need not be identical. Equal values may be shown once. Where a name gives a salt, the structure may show the parent alone.

Tested on: K562
Assay: cell viability relative to vehicle control; higher = less cytotoxic
Conditions: 10 µM; SRSF2 genotype: SRSF2 P95H/wt
How it was run: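 CRISPR-edited mutant clones and isogenic wild-type clones from four leukaemia lines were screened against Selleck bioactive, kinase and epigenetic probe libraries, with identity-inconsistent compounds excluded. Each compound was acoustically dispensed at a single 10 µM dose into 384-well plates holding 2000 cells in 50 µL medium per well. After 48 h the supernatant was removed and CellTiter-Glo luminescence was read. Viability was expressed as percent of the on-plate vehicle control and analysed in Genedata Screener.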

| SMILES | cell viability |
| --- | --- |
| CC(C)NCC(O)COc1ccc(CCOCC2CC2)cc1 (centres undefined) [Betaxolol hydrochloride (Betoptic)] | 97.5% and 96.6% |
| c1ccc2[nH]c(-c3cscn3)nc2c1 [Thiabendazole] | 105% and 101% |
| Cc1c[nH]c(C=C2C(=O)Nc3ccccc32)c1CCC(=O)O | 91.9% and 93.8% |
| C[C@H](NC(=O)CCc1nc2ccccc2c(=O)[nH]1)c1ccccc1 | 103% |
| C=CC(=O)N1C[C@H](Nc2ncnc3[nH]ccc23)CC[C@@H]1C | 96.3% and 105% |
| CC(=O)Nc1ccc(C(=O)Nc2ccccc2N)cc1 [CI994 (Tacedinaline)] | 59.2% and 64.7% |
| N#Cc1c(NC(=O)c2cccc3ccccc23)sc2c1CCCC2 [JNK inhibitor IX] | 16.2% and 37.1% |
| CNC(=O)c1cc(COc2nnc(Nc3ccc(Cl)cc3)c3ccoc23)ccn1 [Telatinib (BAY 57-9352)] | 94.6% and 90.8% |
| Cn1c(N2CCCCS2(=O)=O)nc(C(=O)NCc2ccc(F)cc2)c(O)c1=O | 110% |
| CCC[C@@H]1C[C@@H](C(=O)N[C@@H]([C@H]2O[C@H](SC)[C@H](O)[C@@H](O)[C@H]2O)[C@H](C)Cl)N(C)C1 [Clindamycin HCl] | 91.2% and 108% |
| COCCNC(=O)Nc1ccc2nc(-c3cccs3)c(-c3cccs3)nc2c1 [ACSS2 inhibitor] | 82.9% and 79.4% |
| CC(C)=CCCC(C)(O)C1CCC2(C)C1C(O)CC1C3(C)CCC(O)C(C)(C)C3C(OC3OC(CO)C(O)C(O)C3OC3OC(C)C(O)C(O)C3O)CC12C [(20S)Ginsenoside Rg2] | 102% and 108% |
| COC1C(O)C(O)C(O)C(O)C1O (centres undefined) [Sequoyitol] | 102% and 107% |
| CO[C@H]1C[C@H](O[C@H]2[C@H](C)O[C@@H](O[C@@H]3/C(C)=C/C[C@@H]4C[C@@H](C[C@]5(C=C[C@H](C)[C@@H](C6CCCCC6)O5)O4)OC(=O)[C@@H]4C=C(C)[C@@H](O)[C@H]5OC/C(=C\C=C\[C@@H]3C)[C@]54O)C[C@@H]2OC)O[C@@H](C)[C@@H]1O [Doramectin] | 33% and 39.8% |
| C[C@H](CCC(=O)O)[C@H]1CC[C@H]2[C@@H]3[C@@H](O)C[C@@H]4C[C@H](O)CC[C@]4(C)[C@H]3CC[C@]12C [Ursodiol (Actigal Urso)] | 95.3% and 97.4% |
| C/C=C(\C)C(=O)OC1c2c(ccc3ccc(=O)oc23)OC(C)(C)C1OC(=O)/C(C)=C/C (centres undefined) [Praeruptorin B] | 83.5% and 92.2% |
| COc1cc([C@@H]2Oc3cc([C@H]4Oc5cc(O)cc(O)c5C(=O)[C@@H]4O)ccc3O[C@H]2CO)ccc1O [Silymarin (Silybin B)] | 106% and 94.4% |
| CCOC(=O)C1=C(COCCN)NC(C)=C(C(=O)OC)[C@@H]1c1ccccc1Cl [Levamlodipine] | 75.1% and 83.2% |
| CC1(C)CC[C@]2(C(=O)O)CC[C@]3(C)C(=CC[C@@H]4[C@@]5(C)CC[C@H](O)[C@@](C)(CO)[C@@H]5CC[C@]43C)[C@@H]2C1 [Hederagenin] | 103% and 102% |
| O=C(O)[C@]1(Cc2cccc(Nc3nccs3)n2)CC[C@@H](Oc2cccc(Cl)c2F)CC1 | 17.3% and 19.3% |
| O=C(Oc1cccc(F)c1OC(=O)c1cccc(O)c1)c1cccc(O)c1 | 92.4% and 99.5% |
| C[C@@H](O)[C@H]1C(=O)N2C(C(=O)O)=C(S[C@@H]3CN[C@H](C(=O)N(C)C)C3)[C@H](C)[C@H]12 [Meropenem] | 103% and 109% |
| CC(C)=CCC/C(C)=C/Cc1c(O)c(CC=C(C)C)c2c(c1O)C(=O)C1=C[C@@H]3C[C@H]4C(C)(C)O[C@@](C/C=C(/C)C(=O)O)(C3=O)[C@@]14O2 [Gambogenic acid] | 1.97% and 1.06% |
| CO[C@H]1C(=O)[C@]2(C)[C@@H](OC)C[C@H]3OC[C@@]3(OC(C)=O)[C@H]2[C@H](OC(=O)c2ccccc2)[C@]2(O)C[C@H](OC(=O)[C@H](O)[C@@H](NC(=O)OC(C)(C)C)c3ccccc3)C(C)=C1C2(C)C [Cabazitaxel (Jevtana)] | 24.8% and 36.9% |
| O=C(CCc1ccc(O)cc1)c1c(O)cc(O)cc1O [Phloretin] | 96.9% and 94.4% |
| CCCCCCCCCCCCc1ccc(S(=O)(=O)Nc2nncs2)cc1 | 107% and 104% |
| COc1cccc2cc(-c3nc([C@H]4CC[C@H](C(=O)O)CC4)n4ncnc(N)c34)[nH]c12 | 36.1% and 37% |
| COc1ccc(C[C@H](N)C(=O)N[C@H]2[C@@H](O)[C@H](n3cnc4c(N(C)C)ncnc43)O[C@@H]2CO)cc1 [Puromycin 2HCl] | 1.95% and 1.45% |
| COc1cc(-c2oc3cc(O)cc(O)c3c(=O)c2O[C@@H]2O[C@H](CO[C@@H]3O[C@@H](C)[C@H](O)[C@@H](O)[C@H]3O)[C@@H](O)[C@H](O)[C@H]2O)ccc1O [Narcissoside] | 108% and 102% |
